Compounds without any hit were thinned out: in the full panel of roughly 79,000, 15% have a hit. Calls of active or inactive are those of the source. No stated cut-off is given here; in the data, active means growth inhibition above about 70%; inactive means the rest.
How the values were obtained:
[1] = NCI Yeast Anticancer Drug Screen. Data for the rad52 strain (AID 147);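 further: 0% = growth of vehicle-treated control cultures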; conditions: S. cerevisiae rad52 mutant growth inhibition, hits give high values
Outline: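 Screen used a yeast mutant impaired in DNA repair. After compound exposure, growth was measured. Values reflect inhibition compared with vehicle-treated cells.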

[2] = NCI Yeast Anticancer Drug Screen. Data for the wt1 strain (AID 149);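 further: 0% = growth of vehicle-treated wt1 cultures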; conditions: S. cerevisiae wt1 strain (SPY 50644) growth inhibition, hits give high values
Outline: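 wt1 strain grown with compound or vehicle; inhibition taken from the growth difference.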

[3] = NCI Yeast Anticancer Drug Screen. Data for the rad50EPP+ strain (AID 151);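 further: 0% = growth of vehicle-treated control cultures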; conditions: S. cerevisiae rad50 mutant strain, hits give high values
Outline: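 Exposing the rad50EPP+ strain to each compound, growth was compared with vehicle-only cultures to give inhibition.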

[4] = NCI Yeast Anticancer Drug Screen. Data for the mgt1 strain (AID 153); conditions: S. cerevisiae mgt1 mutant growth inhibition, hits give high values
Outline: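 Genetically defined yeast (mgt1) treated with compound; inhibition of growth expressed against vehicle-treated controls.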

[5] = NCI Yeast Anticancer Drug Screen. Data for the rad50 strain (AID 155);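 further: 0% = growth of vehicle-only cultures of the same strain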; conditions: S. cerevisiae rad50 strain growth inhibition, hits give high values
Outline: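 DNA repair mutant yeast, compound exposure, growth read-out; inhibition is taken relative to vehicle.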

[6] = NCI Yeast Anticancer Drug Screen. Data for the mec2-1 strain (AID 157); conditions: S. cerevisiae mec2-1 strain, hits give high values
Outline: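 Readout is yeast growth inhibition, normalised to vehicle-treated controls, in the mec2-1 strain exposed to compound.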

[7] = NCI Yeast Anticancer Drug Screen. Data for the rad14 strain (AID 159);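 further: 0% = growth of vehicle-treated control cultures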; conditions: S. cerevisiae rad14 strain growth inhibition, hits give high values
Outline: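 DNA repair-defective yeast, compound-exposed; % growth inhibition derived by comparison with vehicle-treated controls.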

[8] = NCI Yeast Anticancer Drug Screen. Data for the sgs1 mgt1 strain (AID 161);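 further: 0% = growth of cultures given vehicle only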; conditions: S. cerevisiae sgs1 mgt1 strain, hits give high values
Outline: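 This yeast growth screen uses a strain with defined DNA-repair lesions; compound-treated growth is compared with vehicle-treated growth.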

[9] = NCI Yeast Anticancer Drug Screen. Data for the CLN2oe strain (AID 163);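 further: 0% = growth of vehicle-only control cultures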; conditions: S. cerevisiae CLN2oe strain, hits give high values
Outline: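 Values reflect how much compound exposure reduced yeast growth, referenced to vehicle-exposed cells. Assay organism is a strain with a defined genetic change affecting cell-cycle control.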

[10] = NCI Yeast Anticancer Drug Screen. Data for the cln2 rad14 strain (AID 165);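 further: 0% = growth equal to vehicle treated cultures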; conditions: S. cerevisiae cln2 rad14 strain, hits give high values
Outline: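 Relative to vehicle controls, growth inhibition of compound-treated cln2 rad14 yeast was recorded.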

[11] = NCI Yeast Anticancer Drug Screen. Data for the bub3 strain (AID 167); conditions: S. cerevisiae bub3 mutant strain, hits give high values
Outline: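 In this screen, a yeast mutant lacking normal mitotic checkpoint function is challenged with compound. Relative growth versus vehicle gives the inhibition value.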

[12] = NCI Yeast Anticancer Drug Screen. Data for the wt2 strain (AID 169);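 further: 0% = growth of vehicle-treated yeast cultures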; conditions: S. cerevisiae wt2 strain growth inhibition, hits give high values
Outline: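 Values express reduction in yeast growth under compound treatment, referenced to vehicle-treated cells.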

[13] = NCI Yeast Anticancer Drug Screen. Data for the mlh1 strain (AID 171);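 further: 0% = growth of vehicle-treated control cultures of the same strain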; conditions: S. cerevisiae mlh1 strain growth inhibition, hits give high values
Outline: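 Steps: expose the defined-mutant yeast strain to compound; expose a parallel culture to vehicle; measure growth; express compound effect as inhibition relative to the vehicle culture.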

[14] = NCI Yeast Anticancer Drug Screen. Data for the sgs1 strain (AID 173);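 further: 0% = growth of vehicle-only control cultures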; conditions: S. cerevisiae sgs1 mutant, hits give high values
Outline: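 Treat defined-mutant yeast with compound; measure growth; calculate inhibition relative to vehicle-treated cells.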

[15] = NCI Yeast Anticancer Drug Screen. Data for the mlh1 rad18 strain (AID 175); conditions: S. cerevisiae mlh1 rad18 strain growth inhibition, hits give high values
Outline: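 Test agents were incubated with a yeast strain of defined genotype (DNA damage repair defect). Inhibition of growth was derived by comparison with vehicle-exposed cultures.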

[16] = NCI Yeast Anticancer Drug Screen. Data for the rad18 strain (AID 177); conditions: S. cerevisiae rad18 mutant growth inhibition, hits give high values
Outline: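 A genetically defined yeast mutant impaired in DNA damage repair was treated with test compounds, then its growth was measured against cultures receiving vehicle alone.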

[17] = at 5.0 µM (retest, dose inferred, filed as 0.5)
[18] = at 50.0 µM (retest, dose inferred, filed as 5.0)

Measured: growth inhibition

CCCCCCCCCCNC(=O)OCC
active: [1]; at 100.0 µM 98% | [2]; at 100.0 µM 98% | [3]; at 100.0 µM 81% | [4]; at 100.0 µM 99% | [5]; at 50.0 µM 84.5% | [5]; at 100.0 µM 99% | [6]; at 50.0 µM 93.5% | [6]; at 100.0 µM 100% | [7]; at 100.0 µM 99% | [8]; at 50.0 µM 83.7% | [9]; at 100.0 µM 99% | [10]; at 50.0 µM 98.3% | [11]; at 50.0 µM 95.3% | [11]; at 100.0 µM 99% | [12]; at 100.0 µM 99% | [13]; at 100.0 µM 99% | [14]; at 100.0 µM 99% | [15]; at 50.0 µM 95% | [16]; at 100.0 µM 99%
inactive: [1]; at 1.2 µM 0% | [1]; at 3.7 µM 1% | [1]; at 11.0 µM 11% | [1]; at 33.0 µM 37% | [2]; at 1.2 µM -3% | [2]; at 3.7 µM -5% | [2]; at 11.0 µM -4% | [2]; at 33.0 µM 4% | [3]; at 1.2 µM 1% | [3]; at 3.7 µM 9% | [3]; at 11.0 µM 28% | [3]; at 33.0 µM 68% | [4]; at 1.2 µM -2% | [4]; at 3.7 µM -11% | [4]; at 11.0 µM 4% | [4]; at 33.0 µM 28% | [5]; at 1.2 µM 1% | [5]; at 3.7 µM 9% | [5]; [17] 1% | [5]; at 11.0 µM 24% | [5]; at 33.0 µM 40% | [5]; [18] 22% | [6]; at 1.2 µM -7% | [6]; at 3.7 µM -5% | [6]; [17] -7% | [6]; at 11.0 µM -6% | [6]; at 33.0 µM 7% | [6]; [18] 28% | [7]; at 1.2 µM -4% | [7]; at 3.7 µM -4% | [7]; at 11.0 µM -3% | [7]; at 33.0 µM 8% | [8]; [17] -2% | [8]; [18] 56% | [9]; at 1.2 µM 0% | [9]; at 3.7 µM 0% | [9]; at 11.0 µM 4% | [9]; at 33.0 µM 12% | [10]; [17] -55% | [10]; [18] 15% | [11]; at 1.2 µM 2% | [11]; at 3.7 µM -18% | [11]; [17] -21% | [11]; at 11.0 µM 9% | [11]; at 33.0 µM 8% | [11]; [18] 4% | [12]; at 1.2 µM -3% | [12]; at 3.7 µM -3% | [12]; at 11.0 µM 1% | [12]; at 33.0 µM 38% | [13]; at 1.2 µM -3% | [13]; at 3.7 µM 2% | [13]; at 11.0 µM 1% | [13]; at 33.0 µM 20% | [14]; at 1.2 µM -1% | [14]; at 3.7 µM -1% | [14]; at 11.0 µM 7% | [14]; at 33.0 µM 59% | [15]; [17] -15% | [15]; [18] 68% | [16]; at 1.2 µM 0% | [16]; at 3.7 µM 1% | [16]; at 11.0 µM 18% | [16]; at 33.0 µM 11%

Source: PubChem BioAssay (NCI)
